# Assay results as given in PubChem BioAssay AID1159580 (chemical genetic matrix, 2015).
# The campaign covered roughly 5,500 compounds. About 2,000 (36%) were called active. Inconclusive results (about 18%) are left out. This is one part of the list. Values without a mark were called inactive. Cut-off read from the data, not from the text of the source: active = normalized growth mostly below about 0.91 (no sharp cut-off); inconclusive = no clear call, values can overlap the other calls; inactive = mostly above about 0.92.
# Assay: chemical genetic growth profiling, strain panel (AID 1159580);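 note: tested at 20 µM; growth read once vehicle control cultures reached saturation at 30 °C; 1 = growth at the plate median or of vehicle wells; lower values mean less growth of the strain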
# Details: growth OD
smiles,measurement,setting,value
CC(=O)O[C@]1(C(C)=O)CCC2C3C=C(C)C4=CC(=O)CCC4(C)C3CCC21C (stereo partly specified),normalized growth,"S. cerevisiae deletion strains, locus YKL009W, strain mrt4, hits give low values",0.963
same,normalized growth,"S. cerevisiae deletion strains, locus YKL068W, hits give low values",0.98
same,normalized growth,"S. cerevisiae deletion strains, locus YKL085W, strain MDH1 (second series), hits give low values",0.908 (active)
same,normalized growth,"S. cerevisiae deletion strains, locus YKL085W, strain MDH1, hits give low values",0.908 (active)
same,normalized growth,"S. cerevisiae deletion strains, locus YKL160W, strain elf1, hits give low values",0.955
same,normalized growth,"S. cerevisiae deletion strains, locus YKL190W, strain CNB1, hits give low values",0.93
same,normalized growth,"S. cerevisiae deletion strains, locus YKR001C, strain vps1, hits give low values",0.81 (active)
same,normalized growth,"S. cerevisiae deletion strains, locus YKR026C, strain gcn3, hits give low values",0.976
same,normalized growth,"S. cerevisiae deletion strains, locus YKR091W, strain srl3, hits give low values",0.96
same,normalized growth,"S. cerevisiae deletion strains, locus YLL001W, strain dnm1, hits give low values",0.886 (active)
same,normalized growth,"S. cerevisiae deletion strains, locus YLL026W, hits give low values",0.941
same,normalized growth,"S. cerevisiae deletion strains, locus YLL041C, strain sdh2, hits give low values",0.969
same,normalized growth,"S. cerevisiae deletion strains, locus YLR027C, strain aat2, hits give low values",0.919 (active)
same,normalized growth,"S. cerevisiae deletion strains, locus YLR039C, strain RIC1, hits give low values",0.859
same,normalized growth,"S. cerevisiae deletion strains, locus YLR058C, strain SHM2, hits give low values",0.988
same,normalized growth,"S. cerevisiae deletion strains, locus YLR102C, strain apc9, hits give low values",0.979
same,normalized growth,"S. cerevisiae deletion strains, locus YLR113W, strain HOG1, hits give low values",0.949
same,normalized growth,"S. cerevisiae deletion strains, locus YLR221C, strain rsa3, hits give low values",0.957
same,normalized growth,"S. cerevisiae deletion strains, locus YLR258W, strain gsy2, hits give low values",0.956
same,normalized growth,"S. cerevisiae deletion strains, locus YLR262C, strain YPT6 (second series), hits give low values",0.699 (active)
same,normalized growth,"S. cerevisiae deletion strains, locus YLR262C, strain YPT6, hits give low values",0.859
same,normalized growth,"S. cerevisiae deletion strains, locus YLR268W, strain sec22, hits give low values",0.913
same,normalized growth,"S. cerevisiae deletion strains, locus YLR320W, strain mms22, hits give low values",0.864 (active)
same,normalized growth,"S. cerevisiae deletion strains, locus YLR330W, strain CHS5, hits give low values",0.964
same,normalized growth,"S. cerevisiae deletion strains, locus YLR342W, strain FKS1 (second series), hits give low values",0.759 (active)
same,normalized growth,"S. cerevisiae deletion strains, locus YLR342W, strain FKS1, hits give low values",0.768 (active)
same,normalized growth,"S. cerevisiae deletion strains, locus YLR357W, strain rsc2, hits give low values",0.953
same,normalized growth,"S. cerevisiae deletion strains, locus YLR370C, strain arc18, hits give low values",0.96
same,normalized growth,"S. cerevisiae deletion strains, locus YLR371W, strain rom2, hits give low values",0.984
same,normalized growth,"S. cerevisiae deletion strains, locus YLR384C, strain iki3, hits give low values",0.964
same,normalized growth,"S. cerevisiae deletion strains, locus YLR418C, strain cdc73, hits give low values",0.627 (active)
same,normalized growth,"S. cerevisiae deletion strains, locus YML016C, strain PPZ1, hits give low values",0.992
same,normalized growth,"S. cerevisiae deletion strains, locus YML032C, strain rad52, hits give low values",0.96
same,normalized growth,"S. cerevisiae deletion strains, locus YML120C, strain ndi1, hits give low values",0.906 (active)
same,normalized growth,"S. cerevisiae deletion strains, locus YML124C, strain tub3, hits give low values",0.976
same,normalized growth,"S. cerevisiae deletion strains, locus YMR058W, strain fet3, hits give low values",0.913
same,normalized growth,"S. cerevisiae deletion strains, locus YMR078C, strain ctf18, hits give low values",0.961
same,normalized growth,"S. cerevisiae deletion strains, locus YMR125W, strain sto1, hits give low values",0.995
same,normalized growth,"S. cerevisiae deletion strains, locus YMR129W, hits give low values",0.967
same,normalized growth,"S. cerevisiae deletion strains, locus YMR205C, strain PFK2, hits give low values",0.888
same,normalized growth,"S. cerevisiae deletion strains, locus YMR223W, strain ubp8, hits give low values",0.888 (active)
same,normalized growth,"S. cerevisiae deletion strains, locus YMR231W, strain pep5, hits give low values",0.967
same,normalized growth,"S. cerevisiae deletion strains, locus YMR263W, strain SAP30, hits give low values",0.922
same,normalized growth,"S. cerevisiae deletion strains, locus YMR307W, strain GAS1, hits give low values",0.817
same,normalized growth,"S. cerevisiae deletion strains, locus YNL067W, strain RPL9B, hits give low values",0.914
same,normalized growth,"S. cerevisiae deletion strains, locus YNL071W, strain lat1, hits give low values",0.822 (active)
same,normalized growth,"S. cerevisiae deletion strains, locus YNL128W, strain TEP1, hits give low values",0.98
same,normalized growth,"S. cerevisiae deletion strains, locus YNL153C, strain GIM3, hits give low values",0.929
same,normalized growth,"S. cerevisiae deletion strains, locus YNL183C, strain NPR1, hits give low values",0.939
same,normalized growth,"S. cerevisiae deletion strains, locus YNL209W, strain ssb2, hits give low values",0.985
same,normalized growth,"S. cerevisiae deletion strains, locus YNL233W, strain BNI4, hits give low values",0.862 (active)
same,normalized growth,"S. cerevisiae deletion strains, locus YNL248C, strain rpa49, hits give low values",0.958
same,normalized growth,"S. cerevisiae deletion strains, locus YNL250W, strain rad50, hits give low values",0.938
same,normalized growth,"S. cerevisiae deletion strains, locus YNL271C, strain bni1, hits give low values",0.949
same,normalized growth,"S. cerevisiae deletion strains, locus YNL298W, strain CLA4, hits give low values",0.966
same,normalized growth,"S. cerevisiae deletion strains, locus YNL307C, strain MCK1, hits give low values",0.714 (active)
same,normalized growth,"S. cerevisiae deletion strains, locus YNL322C, strain KRE1 (second series), hits give low values",0.972
same,normalized growth,"S. cerevisiae deletion strains, locus YNL322C, strain KRE1, hits give low values",0.983
same,normalized growth,"S. cerevisiae deletion strains, locus YNR049C, strain mso1, hits give low values",0.958
same,normalized growth,"S. cerevisiae deletion strains, locus YNR052C, strain pop2, hits give low values",0.99
same,normalized growth,"S. cerevisiae deletion strains, locus YOL006C, strain TOP1, hits give low values",0.85
same,normalized growth,"S. cerevisiae deletion strains, locus YOL012C, strain htz1",0.402
same,normalized growth,"S. cerevisiae deletion strains, locus YOL147C, strain pex11, hits give low values",0.981
same,normalized growth,"S. cerevisiae deletion strains, locus YOR001W, strain rrp6, hits give low values",0.947
same,normalized growth,"S. cerevisiae deletion strains, locus YOR061W, strain CKA2, hits give low values",0.977
same,normalized growth,"S. cerevisiae deletion strains, locus YOR069W, strain VPS5, hits give low values",0.998
same,normalized growth,"S. cerevisiae deletion strains, locus YOR070C, strain gyp1, hits give low values",0.967
same,normalized growth,"S. cerevisiae deletion strains, locus YOR080W, strain dia2, hits give low values",0.953
same,normalized growth,"S. cerevisiae deletion strains, locus YOR083W, strain WHI5, hits give low values",0.9
same,normalized growth,"S. cerevisiae deletion strains, locus YOR106W, strain vam3, hits give low values",0.877
same,normalized growth,"S. cerevisiae deletion strains, locus YOR136W, strain idh2, hits give low values",0.971
same,normalized growth,"S. cerevisiae deletion strains, locus YOR144C, strain elg1, hits give low values",0.985
same,normalized growth,"S. cerevisiae deletion strains, locus YOR184W, strain ser1, hits give low values",0.746 (active)
same,normalized growth,"S. cerevisiae deletion strains, locus YOR231W, strain MKK1, hits give low values",0.961
same,normalized growth,"S. cerevisiae deletion strains, locus YOR265W, strain rbl2, hits give low values",0.954
same,normalized growth,"S. cerevisiae deletion strains, locus YOR270C, strain vph1, hits give low values",0.718 (active)
same,normalized growth,"S. cerevisiae deletion strains, locus YOR290C, strain snf2, hits give low values",0.969
same,normalized growth,"S. cerevisiae deletion strains, locus YOR316C, strain cot1, hits give low values",0.979
same,normalized growth,"S. cerevisiae deletion strains, locus YPL051W, strain arl3, hits give low values",0.922
same,normalized growth,"S. cerevisiae deletion strains, locus YPL055C, strain LGE1, hits give low values",0.828
same,normalized growth,"S. cerevisiae deletion strains, locus YPL078C, strain atp4, hits give low values",0.855 (active)
same,normalized growth,"S. cerevisiae deletion strains, locus YPL106C, strain sse1, hits give low values",1.05
same,normalized growth,"S. cerevisiae deletion strains, locus YPL240C, strain hsp82, hits give low values",0.963
same,normalized growth,"S. cerevisiae deletion strains, locus YPL241C, strain CIN2, hits give low values",0.982
same,normalized growth,"S. cerevisiae deletion strains, locus YPL256C, strain CLN2, hits give low values",0.915
same,normalized growth,"S. cerevisiae deletion strains, locus YPR119W, strain clb2, hits give low values",0.983
same,normalized growth,"S. cerevisiae deletion strains, locus YPR141C, strain kar3, hits give low values",0.972
same,normalized growth,"S. cerevisiae deletion strains, locus YPR163C, strain tif3, hits give low values",0.983
same,normalized growth,"S. cerevisiae deletion strains, locus YPR167C, strain met16, hits give low values",0.977
same,normalized growth,"S. cerevisiae deletion strains, strain wtn01, hits give low values",0.881 (active)
same,normalized growth,"S. cerevisiae strains, strain wild type, hits give low values",0.88 (active)
